Source: PubChem BioAssay (National Center for Advancing Translational Sciences (NCATS))
In the library only some 4.7% were active in any assay of this set; here they are far more common.
TRHR enhancer: qHTS for Small Molecule Agonists and Allosteric Enhancers of Human TRH Receptor: Primary Screen for Enhancers; TRHR cells, fluo-8 calcium fluorescence, EC20 TRH enhancement; enhancement, % at 2 µM; 360,000 compounds, 0.66% hits; AID 493056, 2011; in the data active means enhancement above about 30%; further: 0% is about no effect
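Enhancer read-out: after compound pinning and an initial kinetic agonist-mode read, an EC20 of TRH (10 nM final) was injected and fluo-8 calcium signal (Ex 480/Em 530) followed at 1 s/cycle for 100 cycles in TRHR-expressing cells.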
D1 ag: Allosteric Agonists of the Human D1 Dopamine Receptor: qHTS; D(1A) dopamine receptor (Homo sapiens), P21728; HEK293 T-REx D1 cells, calcium flux, agonist mode; activation, % at 2 µM; 360,000 compounds, 1% hits; AID 504660, 2011; further: 0% is about no effect
Target sequence (P21728 whole entry, looked up): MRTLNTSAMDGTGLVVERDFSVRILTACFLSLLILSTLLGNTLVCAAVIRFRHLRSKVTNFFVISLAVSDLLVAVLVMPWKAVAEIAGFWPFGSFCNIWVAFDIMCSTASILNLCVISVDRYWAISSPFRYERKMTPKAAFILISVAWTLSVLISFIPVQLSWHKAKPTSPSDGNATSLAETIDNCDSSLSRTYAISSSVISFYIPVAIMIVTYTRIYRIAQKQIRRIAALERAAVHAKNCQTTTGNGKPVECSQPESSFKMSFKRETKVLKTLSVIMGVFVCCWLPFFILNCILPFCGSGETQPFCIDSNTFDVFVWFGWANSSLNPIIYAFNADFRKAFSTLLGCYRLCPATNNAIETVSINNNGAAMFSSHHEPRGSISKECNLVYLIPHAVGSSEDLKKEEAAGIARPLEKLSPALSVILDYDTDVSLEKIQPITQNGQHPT
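Tetracycline-induced HEK293 TREx D1 cells, force-coupled to calcium signalling, were dye-loaded with a no-wash calcium kit. Compound was pin-added after a 10 s baseline. Fluorescence was read kinetically at 1 cycle/s for 180 s, with calcium rises flagged as agonism.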
TRHR agonist: qHTS for Small Molecule Agonists and Allosteric Enhancers of Human TRH Receptor: Primary Screen for Agonists; activation, % at 2 µM; AID 493084, 2011; 360,000 compounds, 0.18% hits; Thyrotropin-releasing hormone receptor (Homo sapiens), P34981; TRHR cells, calcium flux fluo-8, FDSS agonist mode; further: 0% is about no effect
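In this calcium-flux screen, cells bearing human TRHR are dye-loaded with fluo-8, baselined for 10 cycles, then exposed to library compounds; positive kinetic calcium responses during the agonist phase mark hits, with TRH as control.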
D1 PAM: Potentiators of Human D1 Dopamine Receptor: qHTS. 360,000 compounds, 0.036% hits. AID 504651, 2011. D(1A) dopamine receptor (Homo sapiens), P21728. potentiation, % at 10 µM. HEK293 TREx D1 cells, calcium flux, dopamine EC20 potentiation; in the data active means potentiation above about 30%; further: 0% is about no effect
D1 antag: Antagonist of Human D 1 Dopamine Receptor: qHTS; 360,000 compounds, 3.2% hits; HEK293 TREx D1 cells, calcium flux, dopamine EC80; active compounds read low; activity change, negative = inhibition, % at 10 µM; in the data active means activity change below about -30%; further: on the % scale 0 is the no-effect control and ±100 the full control effect
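Tetracycline-induced HEK293 Trex D1 cells, force-coupled to calcium, dye-loaded; compounds added and read 180 s, then EC80 dopamine added and calcium flux tracked kinetically another 180 s.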
* marks the source's active call; other numbers are inactive results; nt = no result given; ! = a repeat was not active. Unless noted, no stated cut-off is given here; in the data, active means activation above about 30%; inactive means the rest.

SMILES	TRHR enhancer	D1 ag	TRHR agonist	D1 PAM	D1 antag
CCN(C(=O)Cn1ncc2c1-c1cc(C)ccc1OC2)c1cc(Cl)ccc1OC	-22	-1	0	11	50
CC/C(=N\Nc1ccc([N+](=O)[O-])cc1[N+](=O)[O-])c1ccc(O)cc1	-2	-1	-1	-8	-34*
O=C(COC(=O)c1ccc(O)cc1O)Nc1ccc2c(c1)OCCO2	-1	1	0	-6	-13
COc1ccc(NC(=O)CCC(=O)OCc2ccc([N+](=O)[O-])cc2)cc1	4	2	-4	0	-31*
Cc1ccc(OCC(=O)Nc2ccccc2C(=O)OCc2cc(=O)n3ccsc3n2)cc1C	-4	0	0	2	4
CCS(=O)(=O)c1c(Nc2cc(C)ccc2C)sc(C(=O)c2ccccc2)c1N	0	41*	-2	5	38
CN1CCCC(OC(=O)c2ccccc2F)C1 (stereo unspecified)	22	1	1	-7	3
Cc1ccc(Cn2c(C)c(CNC3CCCCC3)c(C(=O)O)c2C)cc1	3	-1	0	-3	6
CN1CCN(C2=Nc3c(Cl)cc(Cl)c4cccc2c34)CC1	-1	6	5	-2	-9
Cc1ccc(-n2ncc3c(N4CCN(C)CC4)ncnc32)cc1	-4	3	1	-1	-30*
CCN(CC)S(=O)(=O)c1ccc(NC(=O)c2ccccc2N(C)S(C)(=O)=O)cc1	-1	0	1	-1	-24
COc1ccc(NC(=O)CN(C)C(=O)c2ccccc2OC)cc1	35*	1	1	3	2
COC(=O)c1sc(NC(=O)c2ccco2)nc1C	5	6	0	1	-2
COc1ccc(CNC(=O)CCS(=O)(=O)c2ccc3c(c2)NC(=O)CS3)cc1	0	2	0	1	0
c1ccc2c(c1)ncn2CCN1CCCCC1	1	3	0	-16	-71*
Cc1ccc(C)n1-c1nnc(N2CCCC(C(=O)NCc3cccc(F)c3)C2)s1 (stereo unspecified)	-5	-1	-1	-2	9
CN(C)S(=O)(=O)c1cc(NC(=O)CN2CCN(c3ccccc3F)CC2)ccc1Cl	-1	4	0	-12	-32*
Cc1cccc(N2CCN(C(=O)c3c(C)oc4nc(C)nc(N5CCCC5)c34)CC2C)c1 (stereo unspecified)	28	-1	-1	-7	6
COc1ccc(C(=O)NC(C)CCc2ccccc2)c(O)c1 (stereo unspecified)	9	16	-1	-6	-48*
COc1ccc(CNCCC(c2ccc(OC(C)C)cc2)c2ccccc2OC)cc1 (stereo unspecified)	-3	35*	0	-4	5
CC(=O)Nc1ccc(S(=O)(=O)Nc2cc(-c3cn4ccccc4n3)ccc2C)cc1	3	-1	1	0	15
O=C(NC1CCCCC1)C(=O)N(Cc1cccnc1)C(C(=O)NCc1ccco1)c1ccccc1 (stereo unspecified)	3	1	0	-1	-35*
CC(C)OC(=O)c1ccc(COC(=O)c2cccc(-c3nnc(-c4ccccc4)o3)c2)cc1	4	1	0	-4	9
Nc1c(-c2ccccc2)sc2ccc3ccccc3[n+]12	28	0	-1	0	0
COC(=O)Cn1cnc2c(nnn2-c2cccc(OC)c2)c1=O	3	2	0	-5	-3
Cc1ccc2oc(-c3ccc(Cl)cc3)c(O)c(=O)c2c1	-11	71*	10	-2	-22
COC(=O)c1c(-c2ccc(OC)cc2)sc2ccccc12	0	3	0	1	nt
COc1ccc(S(=O)(=O)Nc2c(NC3CCCCC3)c3ccccc3oc2=O)cc1	-1	0	0	-8	-31*
COc1cccc(-c2cc(C(=O)NCCc3ccc(C)cc3)[nH]n2)c1	0	9	-1	-3	-70*
